# Measured values as given in ChEMBL document CHEMBL3988442, “University of Dundee, Small-Polar-MMV Screening Library” (2021).
# The campaign covered roughly 48,000 compounds. About 13,000 (27%) showed an effect of 50% or more. Some of the results follow.
# Test system: Wolbachia pipientis
# Test: Anti-Wolbachia Cell-Based Screen
# Type: functional
# Parameters: scale not given: in the data most compounds retested in dose-response had high values
# Settings: 5 µM
row,SMILES,Percent Effect
1,Cl.Cn1nc(C2CCN(C(=O)CN3CCCCC3)CC2)c2cccnc21,113.3%
2,Cc1cccc(NS(=O)(=O)c2cnn(C)c2)c1C#N,-6.698%
3,O=C(CC1CN(Cc2ccccc2)CCO1)NC1CCCC1 (configuration not stated),4.16%
4,O=C1NCCN1C1CCCN(Cc2coc(-c3cccs3)n2)C1 (configuration not stated),113.2%
5,Cc1nn(C)c(C)c1C1CCCN1C(=O)c1nccnc1N (configuration not stated),101%
6,CN(Cc1ccncc1)C1CC2(CCN(C(=O)c3ccnnc3)CC2)C1,2.338%
7,Fc1cccc(-c2nc(CN3CCOC(Cn4cccn4)C3)co2)c1 (configuration not stated),1.83%
8,CN(C)S(=O)(=O)N1CCCC(c2cccc(Cc3ccc(F)cc3)n2)C1 (configuration not stated),101%
9,COCc1nc2cc(NCc3scnc3C)ccc2o1,5.426%
10,COc1ccc([C@@H]2CN(Cc3cccnc3N)C[C@H]2N(C)C)cc1,89.74%
11,COCCN1CCN(C(=O)c2ccc(C)cc2F)[C@H]2CS(=O)(=O)C[C@H]21,8.657%
12,COc1cccc(Nc2nc(-c3ccncc3)nc3c2CNCC3)c1.Cl,140.9%
13,COc1cccc(-c2cnc3n2CCC32CCN(S(C)(=O)=O)CC2)c1,-9.63%
14,O=C(c1csc(-c2cccs2)n1)N1CCN2CCCCC2C1 (configuration not stated),1.576%
15,COc1ccc(OC)c(CNC2CCCN(c3cccnn3)C2)c1 (configuration not stated),-14.68%
16,Cn1ccnc1COc1ccc(CO)cc1,4.503%
17,CS(=O)(=O)NCC1CCCN(C(=O)Nc2ccccc2F)C1 (configuration not stated),119.4%
18,COc1cc(CN(C)C(=O)NCc2cccnc2OC)ccc1SC,-20.02%
19,O=C1NC(c2ccccc2)=N[C@@]12CC[C@@H]1CN(Cc3ccncc3)C[C@@H]12,-3.809%
20,CC(=O)N1CCC(Nc2cc(F)ccc2OCC2CCCO2)CC1 (configuration not stated),103.1%
21,O=C(O)C(F)(F)F.O=C(O)C(F)(F)F.O=C(O)C(F)(F)F.O=C(O)C(F)(F)F.c1ccc(CN2CCc3c(COCc4ccncc4)cncc3C2)nc1,100.9%
22,Cc1ccc(Sc2ccc(N3CCC(C(=O)O)CC3)nn2)cc1,6.07%
23,Cc1cc(C(=O)N2CCCC3(COCCN(c4ncccn4)C3)C2)[nH]n1.O=C(O)C(F)(F)F.O=C(O)C(F)(F)F (configuration not stated),-11.88%
24,CSC(C)(C)CNC(=O)NCC[S+]([O-])c1ccccc1 (configuration not stated),5.192%
25,Cc1noc([C@H]2COC[C@H]3CN(C(=O)Cc4ccc(F)cc4)C[C@H]32)n1,-6.311%
26,Cn1cccc1CN1CCC2(CC1)CCN(C(=O)c1cnccn1)CC2.O=C(O)C(F)(F)F,3.989%

row,SMILES,Percent Effect
1,CCO[C@H]1CO[C@@]2(CCCN(C(=O)c3ccc(OC)c(F)c3)C2)C1,-0.1252%
2,Cc1cccc(C(C(=O)N(C)Cc2cc(C)no2)N(C)C)c1 (configuration not stated),-11.12%
3,Cc1ccc2oc(=O)n(CCC(=O)N3CCCC4(CNC(=O)O4)C3)c2c1 (configuration not stated),-2.854%
4,CCn1c(CN2CCOC(Cn3cccn3)C2)nc2c(F)cccc21 (configuration not stated),-12.64%
5,O=C1NCCCc2[nH]c(Cc3cccc(F)c3)nc21,-0.783%
6,CC(C)NC(=O)c1n[nH]c(-n2cnnc2)n1,-2.794%
7,CN(C)C(=O)CN1CCC2(C1)CN(CC1CCOCC1)C2,-9.984%
8,CCCc1n[nH]c(C2CN(Cc3nnc(C4CC4)n3C)CCO2)n1 (configuration not stated),-1.998%
9,CCc1nnc2ccc(NCC3(N4CCCCC4)CCOCC3)nn12,-22.71%
10,N#Cc1ccc(NCc2cccnc2N2CCC(C(N)=O)CC2)cn1,11.59%
11,CC(Cn1cccn1)NS(=O)(=O)Cc1ccccc1 (configuration not stated),-19.72%
12,CN(C)C(CNC(=O)c1ncoc1-c1ccccc1)c1ccsc1 (configuration not stated),-4.122%
13,Cc1nnc([C@@H]2C[C@H]3CN(C(=O)C4CC4)C[C@H]3O2)[nH]1,-12.1%
14,CCc1nc(C2CCCN(C(=O)c3c[nH]c(C(C)C)n3)C2)no1 (configuration not stated),7.02%
15,CCCc1nc(CNC(=O)Cc2csc(C)n2)cs1,-2.31%
16,COc1ccc2c(ccn2CCC(=O)O)c1,-1.885%
17,O=C(C1=CCCC1)N1C[C@@H]2COC[C@]2(COCc2ccncc2)C1,94.55%
18,CCN(C)c1ncnc2c1CCN(S(=O)(=O)c1ccccc1)CC2.O=C(O)C(F)(F)F,77.11%
19,CN(C)CCN(Cc1ccccc1)C(=O)CN1CCCNC1=O,-13.77%
20,FC(F)(F)c1cc(C2CCCN(Cc3ccncc3)C2)n[nH]1 (configuration not stated),-5.824%
21,COc1ccc(OCC(=O)NS(=O)(=O)c2cc(C)ccc2C)cc1,6.123%
22,CCc1nccn1-c1cncc(C2CCCN2Cc2ccccn2)n1 (configuration not stated),112.2%
23,O=C(O)C(F)(F)F.O=C(c1cccnc1)N1CCC2(CCN(C(=O)N3CCCC3)CC2)C1,121.5%
24,Cn1cc(CN2CCC(c3[nH]ncc3S(C)(=O)=O)C2)cn1 (configuration not stated),89.03%
25,C=C(C)CN(CC)S(=O)(=O)c1cccc(F)c1C#N,-7.097%
26,Cc1ccc(C(=O)NC2CC2)c(-n2cnnn2)c1C,120.6%
